High-throughput results (PubChem BioAssay)
Sa ugtP lethal = compounds lethal to S. aureus RN4220 ugtP deletion mutant; OD600 growth, 16 h; AID 1259309; growth inhibition, % (no concentration beside the values); 330,000 compounds, 0.54% hits; in the data active means growth inhibition above about 68%;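 further: plate controls were untreated wells for no effect and antibiotic for full effect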
PriA SSB inh = blocks PriA binding to SSB C-terminal tail; AlphaScreen SSBct-PriA binding, biotinylated peptide; inhibition, % at 33 µM; 430,000 compounds, 0.6% hits; AID 1272365; in the data active means inhibition mostly above about 37%, no sharp cut-off; inactive means mostly below about 20%;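 further: plate controls were negative control peptide for no effect and reference peptide for full effect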
Sa RN4220 lethal = kills Staphylococcus aureus RN4220; S. aureus RN4220 growth, OD600, 16 h; inhibition, % (no concentration beside the values); 330,000 compounds, 0.33% hits; in the data active means inhibition above about 85%;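 further: plate controls were untreated cells for no effect and reference antibiotic for full effect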
Mtb hypoxia rep = inhibitors of hypoxia-regulated fluorescent reporter in Mycobacterium tuberculosis; M. tuberculosis hypoxia-regulated fluorescent reporter, fluorescence; fluorescence inhibition, % (concentration not given with the values); 300,000 compounds, 0.1% hits; AID 1159583; in the data active means fluorescence inhibition mostly above about 23%, no sharp cut-off; inactive means mostly below about 17%
The depositor's hits bear a star; · = no result given; + = active, no number; ! = not confirmed by another sample. This is a sample that favours compounds with a hit; in the whole collection about 1.1% have one here.

SMILES	Sa ugtP lethal	PriA SSB inh	Sa RN4220 lethal	Mtb hypoxia rep
Cc1cc(NC(=O)c2cc(=O)c3ccccc3o2)n(-c2nc3c(cnn3-c3ccc(F)cc3)c(=O)[nH]2)n1	·	-12	·	·
CCN1CCN(c2cc(SC(C)C)nc(-c3ccc(OC)cc3)n2)CC1	93*	13	-3	14
Cc1ccc(NC(=O)C(OC(=O)c2ccc(NC(N)=O)cc2)c2ccccc2)cc1Cl (configuration not stated)	100*	-5	101*	14
NC(=Nc1nc2ccccc2o1)NC(=O)c1ccccc1F	·	-2	·	·
Cn1nc([N+](=O)[O-])c(C(C#N)c2nc3ccccc3s2)c(Cl)c1=O (configuration not stated)	·	92*	·	·
Cc1ccccc1-c1nc(C#N)c(N2CCCC(C)C2)o1 (configuration not stated)	·	66*	·	·
Nc1ccnc(-c2ccccn2)n1	·	151*	·	·
Cc1ccc(S(=O)(=O)c2nc(S(=O)(=O)C3CCCCC3)sc2NCc2cccnc2)cc1	·	0	·	·
COC(=O)c1sc(-c2ccccc2)cc1NC(=O)c1ccc(S(=O)(=O)C(C)C)cc1	·	0	·	·
O=c1[nH]c(-c2ccccn2)cs1	·	63*	·	·
O=C(Nc1nc(-c2ccc([N+](=O)[O-])cc2)cs1)c1ccccc1Br	·	-9	·	·
O=C(c1ccsc1)N1CC(S(=O)(=O)Cc2ccco2)C1	·	-19	·	·
CC(C)(C)OC(=O)NN=C(c1ccc(O)cc1)c1ccc(O)cc1	99*	-10	99*	11
COc1ccccc1C(=O)Nc1ccccc1SC(=O)c1ccccc1OC	89*	-1	22	-3
Cc1ccc(C(=O)NN=Cc2cc(Br)ccc2O)cn1	·	15	·	·
Cc1ccc(Oc2ccc(Cl)cc2N)cc1	9	-46	-2	4
COc1ccc2cc(C(=O)NCCCN3CCCC3=O)[nH]c2c1	7	40*	2	14
O=C(Nc1nc(-c2ccc3c(c2)OCO3)cs1)c1cccc(NS(=O)(=O)c2ccc(F)cc2)c1	·	15	·	·
Cc1sc(NC(=O)[C@@H]2CCCCN2S(=O)(=O)c2cccs2)c(C#N)c1C	·	-11	·	·
COc1ccc(NC(=O)c2csc(Nc3ccc(OC(F)F)cc3)n2)cc1OC	·	+	·	·
O=C(NC(=S)Nc1cccc2cc(O)ccc12)c1ccccc1Br	2	15	-4	7
COc1ccc(-c2cc(=O)n(CC(=O)NCc3ccccn3)cn2)cc1	·	-19	·	·
CCOC(=O)c1c(N/C=C(/C#N)c2nc(-c3cc4ccccc4oc3=O)cs2)sc(C)c1C	·	2	·	·
CC1(C)CC(=O)C2=C(C1)NC1=C(C(=O)c3ccccc31)C2c1ccc(O)cc1 (configuration not stated)	-3	50*	0	-1
CC(C)(CN)CN1CCCCCC1	·	10	·	·
SMILES	Sa ugtP lethal	PriA SSB inh	Sa RN4220 lethal	Mtb hypoxia rep
O=C(Cc1csc(NC(=O)Nc2ccc(Cl)cc2)n1)NCc1ccc(F)cc1	·	-7	·	·
C[C@@H](Cc1ccco1)NC(=O)C1CC1	·	-6	·	·
O=C(NC1(C(F)(F)F)NC(=O)N(Cc2ccccc2)C1=O)c1cccnc1 (configuration not stated)	-2	15	3	-3
O=C(CSc1ccc(-c2ccccn2)nn1)Nc1ccccc1Cl	·	65*	·	·
O=C(Cc1ccc2c(c1)OCO2)N1CCCC(Cc2nc(-c3ccsc3)no2)C1 (configuration not stated)	·	-18	·	·
NC(=O)CSc1nccn1-c1cccc(C(F)(F)F)c1	·	-2	·	·
CCCN(CCC)S(=O)(=O)c1ccc(C(=O)Nc2nnc(-c3cccc(OC)c3)o2)cc1	100*	-7	99*	-5
Cc1ccc(-c2ccc(/C=C3/SC(=S)N(CCS(=O)(=O)O)C3=O)o2)c([N+](=O)[O-])c1	·	9	·	·
CCN(CCNS(=O)(=O)c1ccc2[nH]c(=O)sc2c1)c1ccccc1	99*	16	-14	6
CCN(CC)C(=O)CSc1nnc2nnc3cc(OC)ccc3n12	2	-6	5	66*
Cn1c(=O)c(C(=O)NNC(=O)c2ccc(Br)cc2)c(O)c2ccccc21	100*	-8	98*	13
CCOC(=O)N1CCN(C(=O)C2CN(C(C)=O)C2)CC1	·	-13	·	·
O=S(=O)(CC1CCCN1S(=O)(=O)/C=C/c1ccccc1)c1ccccc1 (configuration not stated)	·	-7	·	·
COc1cc(OC)c2c(-c3ccccc3)cc(=O)oc2c1C(CC(=O)N1CCOCC1)c1ccc(N(C)C)cc1 (configuration not stated)	1	42*	2	21
COc1cccc(NC(=O)CSc2ccc(-c3ccccn3)nn2)c1	·	76*	·	·
O=C(NCC1CCN(Cc2ccco2)CC1)c1ccc(F)cc1	·	2	·	·
CSc1nc(Cl)c(Cc2ccc(OCC(C)C)cc2)c(N2CCOCC2)n1	94*	-15	-3	2
CC1(C)OC(=O)CC1C(=O)Nc1nc(-c2ccccn2)cs1 (configuration not stated)	·	104*	·	·
CCOC(=O)c1cccc(NC(=O)CSc2ncc(-c3ccc(C)c(C)c3)o2)c1	·	-18	·	·
Cc1ccnc2c1ccc1c(C)ccnc12	38	98*	28	·
O=C(Nc1ccc(OCC(F)(F)C(F)F)c(C(F)(F)F)c1)c1ccccc1O	100*	-25	112*	·
COc1ccc(C)cc1NC(=O)c1nnn(Cc2cccc(C(F)(F)F)c2)c1N	98*	-9	-3	11
Cc1ccc(NC(=O)Cn2nc(-c3ccccc3)c3sc(N4CCCC4)nc3c2=O)cc1Cl	·	14	·	·
Cc1noc(C)c1C(=O)NCc1ccccc1	12	-5	6	·
Cc1ccc(C(=O)OCc2cc(-c3ccc(Cl)cc3)on2)cc1	·	-11	·	·
SMILES	Sa ugtP lethal	PriA SSB inh	Sa RN4220 lethal	Mtb hypoxia rep
CCCS(=O)(=O)Nc1ccc(-c2ccc(S(=O)(=O)CC)nn2)cc1	·	2	·	·
c1ccc(-c2nnc(-c3ccccn3)nc2NC2CCCCC2)cc1	89	101*	97*	·
C=CCn1cc(C=NNc2nc3ccccc3[nH]2)c2ccccc21	-26	61*	2	1
Nc1ccccc1Nc1cc(-c2ccccc2)nn1-c1cccc(Cl)c1	17	59*	-14	10
CCCN1CCCc2cc(CCNS(=O)(=O)c3ccccc3F)ccc21	·	50*	·	·
NCCCCCC(=O)O[C@@H]1N=C(c2ccccc2Cl)c2cc(Br)ccc2NC1=O	·	9	·	·
Cc1onc(-c2ccccc2Cl)c1C(=O)NCC(c1ccc2c(c1)CCN2C)N(C)C (configuration not stated)	·	10	·	·
COc1ccc(OC)c(Nc2nc(-c3sc(NC(=O)C(C)(C)C)nc3C)cs2)c1	-42	10	-1	9
Cc1ccnc(Nc2ccc(NCCNC(=O)c3cccc(F)c3)nn2)c1	·	20	·	·
Cn1cccc1-c1cc(C(=O)N/N=C/c2cccc(Br)c2)[nH]n1	·	47*	·	·
O=c1[nH]c2ccccc2nc1-c1ccccc1N=Cc1ccc(F)cc1	·	8	·	·
Cn1c(SCC(=O)NN=Cc2cc([N+](=O)[O-])ccc2O)nnc1-c1ccccc1	72	-12	80	3
COc1ccc(Cc2cc(NCc3ccccc3)c3ncn(C(C)C)c3c2)cc1	9	66*	-2	8
COCCN1CCCc2ccc(NS(=O)(=O)c3ccc4c(c3)CCCC4)cc21	·	45*	·	·
